Screening data from PubChem.
An excerpt weighted towards active compounds, which were near 5.9% of everything screened.
RORg inh = blocks mouse ROR gamma transcriptional activity. P51450. Drosophila S2 Gal4-RORgamma UAS-luciferase reporter, 20 h. Potency, µM (series often up to 53.6 µM), without a hit: top-dose activity change, negative = inhibition, hits mostly inhibitors. hit rate 5.4% among 310,000. AID 2551; note: % is set by controls: 0 for no effect and ±100 for the full control effect; nearly all actives have a fitted effect of over 60% in size
Target sequence (P51450 whole entry, looked up, the tested form may be a part): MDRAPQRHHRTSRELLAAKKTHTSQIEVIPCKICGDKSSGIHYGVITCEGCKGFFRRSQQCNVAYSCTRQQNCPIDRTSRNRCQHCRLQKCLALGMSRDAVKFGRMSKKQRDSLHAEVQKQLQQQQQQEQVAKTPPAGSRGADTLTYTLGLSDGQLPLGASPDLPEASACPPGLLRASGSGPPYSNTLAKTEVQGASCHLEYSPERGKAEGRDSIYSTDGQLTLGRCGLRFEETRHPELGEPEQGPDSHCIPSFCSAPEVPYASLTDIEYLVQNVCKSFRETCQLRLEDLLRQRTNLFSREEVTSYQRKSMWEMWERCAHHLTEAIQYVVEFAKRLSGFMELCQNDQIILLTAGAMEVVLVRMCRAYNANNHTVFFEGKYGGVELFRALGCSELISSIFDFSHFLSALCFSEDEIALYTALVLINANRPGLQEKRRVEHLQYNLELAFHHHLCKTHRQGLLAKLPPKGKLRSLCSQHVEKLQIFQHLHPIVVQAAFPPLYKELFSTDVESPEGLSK
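Stable Schneider cell line, Gal4 DNA-binding domain fused to ROR gamma, UAS-luciferase. Cmpd 1 hr RT → CuSO4 700 uM final → 20 hr RT → luciferase reagent 10 min → luminescence.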
GLP-1R agonist = GLP-1 receptor (human) agonism; P43220; HEK293 GLP-1R CRE-luciferase, luminescence, 4-6 h; cells express a hypersensitive GLP-1R form; Potency, µM (titrated, usually from 45.6 µM), for the others: at the top dose activation, most hits filed as activators; hit rate 0.007% among 380,000; AID 624172; note: % of control where 0% means no effect
GLP-1R inv ag = acts as inverse agonist at human GLP-1 receptor; P43220; HEK293 GLP-1R CRE-luciferase, luminescence, 24 h; GLP-1R form is constitutively active; Potency, µM (highest dose often 38.3 µM), inactives show at the highest dose activity change, negative = inhibition, actives largely listed as inhibitors; hit rate 1.6% among 410,000; AID 624417; note: % is set by controls: 0 for no effect and ±100 for the full control effect; nearly all actives have a fitted effect of over 55% in size
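Luminescence readout: a drop in cAMP-driven luciferase signal flags inverse agonism at a constitutively active GLP-1R stably expressed in HEK293. Compound exposure lasted 24 hr at 37 deg C, 5% CO2.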
VP16 counter = counter-screen for ROR gamma inhibitors: Gal4-VP16 reporter; Drosophila S2 Gal4-VP16 UAS-luciferase, luminescence, 20 h; Potency, µM (highest dose often 53.6 µM), inactives show at the top dose activity, negative = inhibition, hits mostly inhibitors; hit rate 3.5% among 310,000;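 note: Gal4-VP16 expression switched on by copper sulfate through the metallothionein promoter; % is set by controls: 0 for no effect and ±100 for the full control effect; nearly all actives have a fitted effect of over 50% in size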
GLP1R cytotox = cytotoxicity counter-screen for GLP-1 receptor inverse agonists. Potency, µM (doses to about 38.3 µM), for the others: top-dose activity change, negative = inhibition, most hits filed as inhibitors. hit rate 0.13% among 410,000. HEK293 cAMP-luciferase reporter cells, luminescence, 24 h;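 note: loss of luciferase light is scored as toxicity; % is set by controls: 0 for no effect and ±100 for the full control effect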
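Compound-treated cells are incubated 24 hr at 37 deg C under 5% CO2 after a 12 hour attachment period, then luciferase detection reagent is added and luminescence is measured following 12 min at room temperature; lowered signal indicates toxicity.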
The depositor's hits bear a star; u = inconclusive; x = no result given; [ ] = dose if it differs, or a comment. Calls come from the whole dose curve; as a rule, active = well fitted curve in the direction sought with a large enough effect; inconclusive = small, poorly fitted or top-dose-only effect, or another doubt; inactive = no such curve, though single readings can be large; an effect the other way counts as inactive or inconclusive. Potency is the fitted concentration of half-maximal effect.

SMILES	RORg inh	GLP-1R agonist	GLP-1R inv ag	VP16 counter	GLP1R cytotox
COc1cc(C(=O)O/N=C2/C=C(C)C(=O)C=C2C)cc(OC)c1OC	-38%	11%	11%	-14%	6%
CC(=O)NC(=S)Nc1ccc(NC(=O)COc2ccc(Cl)cc2Cl)cc1	6%	-7%	u	-5%	u
Cc1cc2c(cc1C)C(c1ccccc1OC(C)C)CC(=O)N2 (stereo not drawn)	11%	3%	10µM*	3%	-22%
COc1ccc(/C=C/c2cc(C(=O)O)c3ccccc3n2)cc1	1.1µM*	-2%	u	1.4µM*	41%
c1ccc(-c2cn3nc(-c4ccccc4)sc3n2)cc1	x	6%	36%	x	-3%
S=c1[nH]nc(COc2ccccc2)n1/N=C/c1cccc(Br)c1	-42%	16%	-10%	-21%	-3%
COc1ccc(C(=O)Nc2sc3c(c2C(N)=O)CCCC3)cc1OC	0%	x	x	4%	x
CCn1c(SCC(=O)NCc2ccco2)nc2ccccc2c1=O	0%	12%	-8%	20%	-10%
Cc1ccccc1-c1cc(C(=O)NCc2ccc(OC(F)(F)F)cc2)n(CC2CC(c3cccnc3)=NO2)n1 (stereo not drawn)	x	2%	22µM*	x	0%
CC(=O)OCC#CCSc1nc2ccccc2n1C	13µM*	7%	14%	u	-6%
C[C@]12CCC(=O)C=C1[C@@H]1C[C@H]1[C@H]1[C@@H]3[C@@H]4C[C@H]4[C@@]4(CCC(=O)O4)[C@@]3(C)CC[C@@H]12	8%[10 µM]	1%	x	-8%	x
CCC(C(=O)Nc1ccc(C)c(Cl)c1)n1c(=O)c(-c2ccccc2NC(C)=O)nc2ccccc21 (stereo not drawn)	x	x	u	x	-23%
CC(CCc1ccccc1)NC(=S)NC(=O)c1ccco1 (stereo not drawn)	11µM*	15%	-28%	-70%	-15%
Cc1cc(N2CCC(C)CC2)nc2ccc(NC(=O)/C=C/c3cccc(Cl)c3)cc12	x	1%	7%	x	5%
COc1ccc(CN2CCN(C(=O)c3cccc4ccccc34)CC2)c(OC)c1OC	9%	1%	3%	6%	-24%
O=C(NCCCO)C(=O)NCCc1ccc(Cl)cc1	8%	-7%	2%	0%	0%[1.53 µM]
COc1ccc(NC(=S)NC(=O)c2ccc3c(c2)OCCO3)cc1	x	17%	29%	x	7%
COc1cccc2c1C(=O)c1c(O)c3c(c(O)c1C2=O)C[C@@](O)(C(=O)CO)C[C@@H]3O[C@@H]1C[C@H](N)[C@H](O)[C@H](C)O1	11µM*	x	x	7.9µM*	x
Cc1ccccc1NS(=O)(=O)c1ccc2[nH]cc(C(=O)NCCc3ccccc3)c(=O)c2c1	x	x	u	x	-10%
Fc1ccc(Sc2nc(-c3ccccc3)nnc2C(F)(F)F)cc1	5.6µM*	-16%	-1%	7.1µM*	-10%
C=CCNC(=S)Nc1nc2c(cc1C(=O)OCC)COC(C)(C)C2	10µM*	2%	8%	-5%	-5%
COc1cccc(N2CC(NC(=O)c3ccc4c(c3)OCO4)CC2=O)c1 (stereo not drawn)	x	x	12%	x	0%
Cc1ccc(Nc2c(-c3ccccn3)nc3ccc(C)cn23)cc1	13µM*	-5%	u	u	u
CN(C)CCNC(=O)C12CC3(C)CC(C)(CC(C)(C3)C1)C2	0%	3%	8.9µM*	1%	-23%
COc1ccc(-c2nc3cnc(N4CCN(C)CC4)nc3n(Cc3ccc(F)cc3)c2=O)cc1	-16%	x	x	1%	x
SMILES	RORg inh	GLP-1R agonist	GLP-1R inv ag	VP16 counter	GLP1R cytotox
COCc1nc2ccccc2n1Cc1ccccc1C	u	3%	u	9%	-4%
CCn1cc(C2=NC(c3ccccc3)CO2)c2ccccc21 (stereo not drawn)	10µM*	12%	u	-9%	-22%
OCC1(Cc2ccccc2)CCN(Cc2cnc(-c3cccc4ccccc34)nc2)CC1	2%	16%	8.9µM*	-14%	-17%
COC(=O)C/C=C\[C@@H](C)[C@@H](/C=N\O[C@@H](C)c1cn([C@H]2COC[C@H]2O)nn1)NS(=O)(=O)c1ccc(C)cc1	-5%[10 µM]	x	x	-8%[10 µM]	x
COc1ccc(C)cc1S(=O)(=O)NCCC1=CCCCC1	-11%	5%	-1%	11µM*	-4%
COc1ccc2oc(C(=O)OC/C(O)=C(\C#N)c3nc4ccccc4[nH]3)c(C)c2c1	u	-2%	9%	-1%	-2%
Cc1ccc(S(=O)(=O)N(Cc2ccccc2)c2ccccc2C(=O)Nc2ccccc2C(=O)NCc2ccco2)cc1	-1%	-5%	5µM*	-15%	15%
CN(C)c1ccc(NC(=O)c2cnsn2)cc1	10µM*	-24%	2%[0.307 µM]	10µM*	16%[0.307 µM]
CC(C)C(=O)N1CCN(c2ccccc2NC(=S)NC(=O)c2ccco2)CC1	x	9%	-19%	x	-2%
CSc1ccccc1NC(=O)CN(C)CC(=O)Nc1ccc(Cl)cc1F	11µM*	15%	u	u	10%
COC(=O)c1scc(-c2ccc(C)cc2)c1S(=O)(=O)Nc1cc(OC)c(OC)c(OC)c1	x	x	-17%	x	-4%
Cc1cc(C)c(NC(=O)CN(CC(=O)O)CC(=O)O)c(C)c1Br	-5%	-3%	x	-13%	x
OC(CNCCC1C=Nc2ccccc21)Cn1c2ccc(Cl)cc2c2cc(Cl)ccc21 (stereo not drawn)	u	-21%	u	13µM*	u
Cc1ccc(-n2c(-c3ccccc3)c[nH]c2=S)cc1	2.2µM*	0%	16%	6.3µM*	u
Cc1ccc(NC(=S)N/N=C2\CCCCC2C)cc1 (stereo not drawn)	u	3%	-29%	0%	u
O=C(CCCn1c(=S)[nH]c2ccc(Br)cc2c1=O)NCc1ccccn1	u	-3%	4%	-29%	-4%
Cn1c(C=O)c(C#Cc2ccccc2)c2ccccc21	x	16%	u	x	58%
CNc1cc2c(Nc3cccc(Br)c3)ncnc2cn1	13µM*	x	x	13µM*	x
CCc1ccccc1Nc1sc(C(=O)c2ccccc2)c(N)c1S(=O)(=O)c1ccccc1	x	x	u	x	-2%
O=C(CNC(=O)c1ccccc1Br)N/N=C/c1cccnc1	2%	-4%	24%	-5%	-12%
CN(C)Cc1nc2c(c(=O)[nH]1)C1(CCCCC1)Cc1ccccc1-2	2.5µM*	-2%	-17%	5µM*	5%
CCOc1ccc(S(=O)(=O)Nc2cccc(-c3ccc(N4CCCC4)nn3)c2)cc1	x	x	u	x	5%
COc1ccc(C(=O)Nc2nc(-c3ccc(Br)cc3)ns2)cc1	x	x	-4%	x	0%
